For 13 compounds, growth results are on record in PubChem BioAssay (NCI).

About 83,000 compounds went through this panel and 20% of them were active in at least one assay; those are over-represented in the sample as a whole.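 Method: cells in 96-well plates; compound added at one concentration; 48 h incubation; percent growth measured; values under 10 scored active.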 A number with no mark means an inactive call. Activity calls are given as the source filed them.

Test systems include HCT-15 colon; HT29 colon; SNB-75 CNS; SNB-19 CNS; U251 CNS; PC-3 prostate; SK-MEL-5 melanoma; UACC-62 melanoma; LOX IMVI melanoma; SK-MEL-28 melanoma.
Common to all, as to experiment: NCI-60 one-dose screen, 48 h (100 = growth as untreated, 0 = no growth, -100 = all killed)
What all share (conditions): 10 µM unless noted

Take `CC1(C)CC[C@]2(C(=O)N3CCOCC3)CC[C@]3(C)C(=CC[C@@H]4[C@@]5(C)CC[C@H](OC(=O)c6cccnc6)C(C)(C)[C@@H]5CC[C@]43C)[C@@H]2C1`: the growth is 49.4% in the assay with HCT-15 colon; 42.3% in the assay on HT29 colon; 67.7% in the assay with SNB-75 CNS; 67.5% with SNB-19 CNS; 53.2% in the assay on U251 CNS; 38.9% in the assay with PC-3 prostate. For the same compound, the growth is 54.3% with SK-MEL-5 melanoma, 35.7% with UACC-62 melanoma, 28% in the assay on LOX IMVI melanoma and 66.1% in the assay on SK-MEL-28 melanoma.
As to `Cc1cc(C)c2c(-c3nnc(N)s3)cc(=O)oc2c1`, the growth is 98.4% with HCT-15 colon; 112% in the assay on HT29 colon; 98.8% in the assay on SNB-75 CNS; 99.4% in the assay with SNB-19 CNS; 103% in the assay on U251 CNS; 98.9% in the assay with PC-3 prostate. Further, the growth is 98.5% with SK-MEL-5 melanoma, 89.8% in the assay on UACC-62 melanoma, 96.7% in the assay with LOX IMVI melanoma and 104% in the assay on SK-MEL-28 melanoma.
Turning to `CCc1c2c(nc3ccc(OC(=O)NCc4ccc(B5OC(C)(C)C(C)(C)O5)cc4)cc13)-c1cc3c(c(=O)n1C2)COC(=O)[C@]3(O)CC`, the growth was 10.4% in the assay on HCT-15 colon; 25.2% in the assay on HT29 colon; -22.1% (active) in the assay with SNB-75 CNS; 1.93% (active) in the assay with SNB-19 CNS; -33.3% (active) in the assay with U251 CNS; 14.7% in the assay with PC-3 prostate. In addition, the growth in the assay on SK-MEL-5 melanoma is -87.4% (active); in the assay on UACC-62 melanoma it was -80.5% (active); in the assay with LOX IMVI melanoma it was -71.6% (active); in the assay on SK-MEL-28 melanoma it was 3.27% (active).
Regarding `CC1SC(c2ccc(OCc3ccccc3)cc2)N(NC(=O)C(O)(c2ccccc2)c2ccccc2)C1=O` (stereo not given), the growth in the assay on HCT-15 colon was 60.9%; with HT29 colon, 38.1%; in the assay with SNB-75 CNS, 77.5%; in the assay with SNB-19 CNS, 69.3%; with U251 CNS it was 66%; in the assay with PC-3 prostate, 30.1%. For the same compound, the growth was 94.9% in the assay on SK-MEL-5 melanoma, 63.7% with UACC-62 melanoma, 58.9% with LOX IMVI melanoma and 78.2% with SK-MEL-28 melanoma.
Consider `CN1CCN(CC(=O)Nc2nc(-c3cccc(NS(=O)(=O)c4cccc5c(N(C)C)cccc45)c3)cs2)CC1`, for which the growth in the assay with HCT-15 colon is 42.6%; in the assay on HT29 colon it was 35.2%; with SNB-75 CNS, 74.3%; in the assay with SNB-19 CNS, 73.3%; in the assay on U251 CNS it was 65.9%; in the assay on PC-3 prostate, 42.2%. The growth is 48.9% in the assay on SK-MEL-5 melanoma, 54% in the assay on UACC-62 melanoma, 29.7% in the assay with LOX IMVI melanoma and 78.2% with SK-MEL-28 melanoma.
Turning to `Cc1cccc(Cc2cnc(NC(=O)c3ccc4nnsc4c3)s2)c1`, the growth with HCT-15 colon was 68.6%; with HT29 colon it was 82.8%; in the assay with SNB-75 CNS, 105%; in the assay with SNB-19 CNS it was 96.1%; with U251 CNS, 88.7%; with PC-3 prostate it was 66.1%. Also, the growth in the assay with SK-MEL-5 melanoma was 97.3%; in the assay with UACC-62 melanoma, 35.3%; in the assay on LOX IMVI melanoma, 34.6%; with SK-MEL-28 melanoma it was 103%.
Regarding `CCOC(=O)c1c(/C=C/C(=O)O)nc2ccccc2c1/C=C/c1ccccc1`, the growth was 23.9% in the assay with HCT-15 colon; 49.9% with HT29 colon; 15% with SNB-75 CNS; 61.1% in the assay on SNB-19 CNS; 51.2% with U251 CNS; 53.5% with PC-3 prostate. Also, the growth was 53.7% in the assay with SK-MEL-5 melanoma, 45.5% in the assay on UACC-62 melanoma, 28.1% with LOX IMVI melanoma and 45.8% in the assay on SK-MEL-28 melanoma.
Regarding `COC(=O)CCC1=C(C)C2=NC1=CC1=NC(=CC3=NC(=Cc4[nH]c(/c(=C(/C)O)c4C)=C2)C(C(C)=O)=C3C)C(C)=C1CCC(=O)OC`, the growth in the assay with HCT-15 colon was 99.8%; in the assay with HT29 colon it was 107%; in the assay with SNB-75 CNS it was 90.6%; with SNB-19 CNS, 97.3%; in the assay on U251 CNS, 98.9%; in the assay on PC-3 prostate, 83.7%. The growth with SK-MEL-5 melanoma is 103%; with UACC-62 melanoma it was 97.2%; in the assay on LOX IMVI melanoma, 96%; in the assay on SK-MEL-28 melanoma it was 115%.
With `COc1ccc(C2CC(c3cccc(OC)c3)=NN2C(=O)c2cc(OC)c(OC)c(OC)c2)cc1` (stereo not given), the growth was 30.9% in the assay with HCT-15 colon; 14% in the assay on HT29 colon; 22.3% in the assay on SNB-75 CNS; 28.5% in the assay on SNB-19 CNS; 35.5% in the assay on U251 CNS; 25.7% in the assay with PC-3 prostate. In addition, the growth in the assay with SK-MEL-5 melanoma was -3.53% (active); with UACC-62 melanoma, 37.9%; in the assay on LOX IMVI melanoma, 35.5%; in the assay with SK-MEL-28 melanoma, 56.2%.
For `CC(CN1CCCCC1)C(=O)c1ccccc1` (stereo not given), the growth with HCT-15 colon is 107%; in the assay on HT29 colon, 101%; with SNB-75 CNS, 101%; in the assay with SNB-19 CNS, 101%; in the assay on U251 CNS, 101%; in the assay on PC-3 prostate it was 95.4%. The growth was 102% with SK-MEL-5 melanoma, 104% in the assay with UACC-62 melanoma, 98.3% in the assay with LOX IMVI melanoma and 106% in the assay with SK-MEL-28 melanoma.
Turning to `CCCCn1c(=O)c2c(nc3n2CCCN3CCc2ccc(OCC(=O)NCCN(CC)CC)cc2)n(CCCC)c1=O`, the growth in the assay on HCT-15 colon was 1.38% (active); with HT29 colon it was 5.96% (active); with SNB-75 CNS, 44.6%; with SNB-19 CNS, 65.3%; in the assay with U251 CNS, 24.6%; with PC-3 prostate, 47.7%. Moreover, the growth with SK-MEL-5 melanoma was 28.3%; in the assay on UACC-62 melanoma, 20.7%; in the assay on LOX IMVI melanoma, 11%; in the assay on SK-MEL-28 melanoma it was -36.4% (active).
`O=C(Nc1ccc(Cl)cc1)Nc1ccc(Cl)c(C(F)(F)F)c1`: the growth in the assay on HCT-15 colon was 8.11% (active); with HT29 colon, 18.9%; in the assay with SNB-75 CNS it was 41.3%; in the assay with SNB-19 CNS, 13%; in the assay with U251 CNS, 4.41% (active); with PC-3 prostate it was -8.98% (active). Further, the growth was -13.3% (active) in the assay with SK-MEL-5 melanoma, 23.9% with UACC-62 melanoma, 3.49% (active) in the assay with LOX IMVI melanoma and 19.1% in the assay with SK-MEL-28 melanoma.
With `NC(=S)Nc1cccc(O)c1`, the growth with HCT-15 colon was 88.3%; in the assay on HT29 colon, 103%; in the assay with SNB-75 CNS, 83.8%; with SNB-19 CNS, 99.3%; in the assay on U251 CNS it was 95.5%; with PC-3 prostate, 105%. The growth in the assay on SK-MEL-5 melanoma is 106%; with UACC-62 melanoma, 90.5%; in the assay with LOX IMVI melanoma, 87.8%; with SK-MEL-28 melanoma, 110%.
